Among the test systems are DU-145 prostate; K-562 leukemia; MALME-3M melanoma; MDA-MB-231 breast; RXF 393 renal; SF-268 CNS; SF-295 CNS; SF-539 CNS; UACC-257 melanoma; M14 melanoma.
What all share (experiment): NCI-60 one-dose screen, 48 h (100 = growth as untreated, 0 = no growth, -100 = all killed)
Details in all cases: 10 µM

The panel holds about 83,000 compounds, 20% with a hit somewhere; the sample as a whole holds those more often.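 Method: cells in 96-well plates; compound added at one concentration; 48 h incubation; percent growth measured; values under 10 scored active.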 Values without a mark were called inactive. The source made the active and inactive calls.

As to `COc1ccc(/C=C2\CCC3C(CCCC34OCCO4)C2=O)cc1` (stereo not given), the growth in the test on DU-145 prostate was 87.6%; in the test on K-562 leukemia, 39.7%; in the test on MALME-3M melanoma, 70.5%; with MDA-MB-231 breast, 96%; with RXF 393 renal, 96.6%; in the test on SF-268 CNS it was 97.2%. Moreover, the growth in the test with SF-295 CNS was 107%; in the test with SF-539 CNS, 88.8%; in the test on UACC-257 melanoma, 91%; with M14 melanoma it was 95.6%.
As to `COc1ccc(C2C=C(c3ccc(Cl)c(Cl)c3)N=C3SC(C)=CN32)cc1` (stereo not given), the growth in the test on DU-145 prostate was 100%; in the test with K-562 leukemia, 83.2%; with MALME-3M melanoma, 90.2%; in the test on MDA-MB-231 breast, 101%; in the test on RXF 393 renal, 83%; in the test on SF-268 CNS it was 97.2%. In addition, the growth with SF-295 CNS was 87.3%; in the test on SF-539 CNS, 95.7%; with UACC-257 melanoma, 109%; in the test with M14 melanoma, 97.3%.
In the case of `O=C1CC[C@@H](C(=O)N[C@H]2CSSC[C@@H](C(=O)N/C=C/c3ccc(O)cc3)NC(=O)[C@H](Cc3ccccc3)NC(=O)[C@@H]3CCCN3C(=O)[C@@H]3CCCN3C2=O)N1`, the growth was 106% in the test on DU-145 prostate; 93.9% in the test on K-562 leukemia; 115% with MALME-3M melanoma; 98.9% in the test on MDA-MB-231 breast; 96.9% with RXF 393 renal; 107% in the test with SF-268 CNS. Also, the growth with SF-295 CNS was 99.5%; in the test on SF-539 CNS, 96.6%; with UACC-257 melanoma, 95.4%; in the test on M14 melanoma it was 94.5%.
With `CN(C)CCCN(Cc1ccccc1O)C(=S)Nc1ccc(Cl)cc1`, the growth was 121% in the test with DU-145 prostate; 97.5% with K-562 leukemia; 101% in the test on MALME-3M melanoma; 97% in the test with MDA-MB-231 breast; 93.4% in the test on RXF 393 renal; 102% with SF-268 CNS. Further, the growth was 94.7% with SF-295 CNS, 104% in the test on SF-539 CNS, 101% in the test with UACC-257 melanoma and 108% in the test on M14 melanoma.
In the case of `CC(C)c1ncc(CO)n1Cc1c(Cl)cccc1Cl`, the growth with DU-145 prostate was 106%; in the test with K-562 leukemia it was 92.3%; in the test with MALME-3M melanoma, 103%; in the test with MDA-MB-231 breast, 115%; with RXF 393 renal, 95.8%; in the test on SF-268 CNS, 96.5%. Also, the growth is 96.1% in the test on SF-295 CNS, 98.7% in the test with SF-539 CNS, 106% in the test with UACC-257 melanoma and 109% in the test with M14 melanoma.
For the compound `CCOC(=O)c1c(C(F)(F)F)n([O-])c2ccc(OC)cc2[n+]1=O`, the growth with DU-145 prostate was 26.2%; in the test with K-562 leukemia, 2.01% (active); in the test on MALME-3M melanoma, 25.8%; with MDA-MB-231 breast it was 19.8%; with RXF 393 renal it was 41.9%; with SF-268 CNS, 31.1%. The growth with SF-295 CNS is -36% (active); in the test with SF-539 CNS it was 48.8%; with UACC-257 melanoma it was -5.73% (active); with M14 melanoma it was 26.9%.
As for `O=C1/C(=C/c2ccc(O)cc2)CSc2ccc(Cl)cc21`, the growth in the test with DU-145 prostate was 102%; in the test with K-562 leukemia, 64%; with MALME-3M melanoma, 111%; in the test with MDA-MB-231 breast it was 77.5%; with RXF 393 renal it was 91.1%; in the test on SF-268 CNS, 93%. Also, the growth in the test on SF-295 CNS is 91.6%; with SF-539 CNS, 85.5%; in the test with UACC-257 melanoma, 100%; with M14 melanoma, 88.8%.
On to `CC(=O)Oc1c(C)c(C)c2c(c1C)CCC(C)(CC(=O)OCCCCCCCCCCC[P+](c1ccccc1)(c1ccccc1)c1ccccc1)O2` (stereo not given), for which the growth with DU-145 prostate was -71.5% (active); with K-562 leukemia, -33.9% (active); with MALME-3M melanoma it was -66.3% (active); with MDA-MB-231 breast it was -88.9% (active); in the test with RXF 393 renal, -89.5% (active); in the test with SF-268 CNS, -72.3% (active). Also, the growth with SF-295 CNS is -79.8% (active); with SF-539 CNS, -93.6% (active); in the test with UACC-257 melanoma, -80.5% (active); in the test on M14 melanoma it was -87.5% (active).
For the compound `COc1cc(CSc2nc3ccc(Cl)cc3c(=O)n2-c2ccccc2)cc(OC)c1OC`, the growth with DU-145 prostate is 92.9%; with K-562 leukemia it was 38.2%; in the test with MALME-3M melanoma, 76.5%; in the test with MDA-MB-231 breast it was 63%; in the test on RXF 393 renal, 68.9%; in the test on SF-268 CNS it was 77.7%. For the same compound, the growth is 84.2% in the test with SF-295 CNS, 78.9% in the test on SF-539 CNS, 89.7% with UACC-257 melanoma and 93.2% with M14 melanoma.
As to `N#Cc1c(-c2ccccc2)nc(SCC(=O)N2CCOCC2)[nH]c1=O`, the growth with DU-145 prostate is 112%; with K-562 leukemia, 89.8%; in the test on MALME-3M melanoma, 92.4%; with MDA-MB-231 breast, 114%; in the test with RXF 393 renal it was 117%; with SF-268 CNS, 104%. For the same compound, the growth in the test with SF-295 CNS is 97.1%; in the test with SF-539 CNS, 97.1%; in the test with UACC-257 melanoma, 97%; in the test with M14 melanoma, 100%.
For `C=CCNC(=S)NN`, the growth is 92.5% in the test with DU-145 prostate; 52.4% with K-562 leukemia; 79.7% in the test with MALME-3M melanoma; 90.9% in the test with MDA-MB-231 breast; 105% in the test on RXF 393 renal; 95.8% in the test with SF-268 CNS. In addition, the growth was 88.8% in the test on SF-295 CNS, 95.1% in the test on SF-539 CNS, 50.7% with UACC-257 melanoma and 97.9% with M14 melanoma.
On to `C[C@]12CC[C@H]3[C@@H](CC=C4C[C@@H](O)CC[C@@]43C)[C@@H]1CC[C@@H]2C(=O)C/C=N/O`, for which the growth in the test on DU-145 prostate is 99.5%; with K-562 leukemia it was 78.1%; in the test with MALME-3M melanoma, 84%; in the test with MDA-MB-231 breast, 103%; in the test with RXF 393 renal it was 96.2%; in the test on SF-268 CNS, 92.2%. The growth in the test with SF-295 CNS is 97.2%; in the test with SF-539 CNS, 91.6%; with UACC-257 melanoma, 99.5%; in the test on M14 melanoma it was 95.7%.
`O=C(O)CNS(=O)(=O)c1ccc(OCCOc2ccc(S(=O)(=O)NCC(=O)O)cc2)cc1`: the growth in the test with DU-145 prostate is 107%; in the test with K-562 leukemia, 104%; with MALME-3M melanoma, 99.7%; in the test on MDA-MB-231 breast, 108%; with RXF 393 renal, 106%; in the test with SF-268 CNS, 98.9%. Also, the growth is 104% with SF-295 CNS, 93.6% with SF-539 CNS, 104% in the test with UACC-257 melanoma and 104% in the test with M14 melanoma.
Take `COc1ccc2nc(C)cc(Nc3ccc(Cl)cc3)c2c1`: the growth was 102% in the test with DU-145 prostate; 97.9% in the test with K-562 leukemia; 114% in the test on MALME-3M melanoma; 115% with MDA-MB-231 breast; 118% with RXF 393 renal; 103% in the test with SF-268 CNS. Further, the growth in the test with SF-295 CNS was 108%; in the test with SF-539 CNS, 104%; in the test with UACC-257 melanoma, 99.4%; with M14 melanoma, 100%.
